Results from PubChem BioAssay (NCI).
The panel holds about 83,000 compounds, 20% with a hit somewhere; the sample as a whole holds those more often.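 For each line, cells grew in 96-well plates with the test compound present at a single concentration for 48 hours.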

Experiments:
Experiment in all cases: NCI-60 one-dose screen, 48 h (100 = growth as untreated, 0 = no growth, -100 = all killed)
Settings in all cases: 10 µM unless noted; active = growth percent below 10; inactive = the rest
[1] = tested on: T-47D breast
[2] = tested on: BT-549 breast
[3] = tested on: MDA-MB-435 melanoma
[4] = tested on: SW-620 colon
[5] = tested on: MCF7 breast
[6] = tested on: HCT-116 colon
[7] = tested on: HCC-2998 colon
[8] = tested on: KM12 colon

Measured: growth

CCOC(=O)C(CCC#N)(CCC#N)C(=O)OCC
inactive: [1] 112% | [2] 98% | [3] 101% | [4] 100% | [5] 91.4% | [6] 97.3% | [7] 97.6% | [8] 106%

Nc1ccc2c(c1)Cc1cc(N)c(N)cc1-2
inactive: [1] 84.4% | [2] 104% | [3] 104% | [4] 100% | [5] 73.3% | [6] 95.8% | [7] 110% | [8] 94.3%

O=C(Nc1c(Cl)cc(Cl)cc1Cl)ON=C1CCCCC1
inactive: [1] 98.6% | [2] 113% | [3] 107% | [4] 114% | [5] 102% | [6] 107% | [7] 117% | [8] 96.5%

CCNC(=O)Oc1ccc[nH]c1=O
inactive: [1] 86.1% | [2] 110% | [3] 103% | [4] 105% | [5] 91.5% | [6] 108% | [7] 106% | [8] 104%

CCCCCCCCCCCCCCCCCCSC(=N)N
inactive: [1] 90% | [2] 104% | [3] 84.7% | [4] 46.3% | [5] 51.7% | [6] 66.6% | [7] 45.2% | [8] 64.5%

CC1CC(C)S(=O)(=O)C1 (centres undefined)
inactive: [1] 109% | [2] 103% | [3] 106% | [4] 108% | [5] 102% | [6] 114% | [7] 99% | [8] 102%

O=S(=O)(O)C(C(I)I)S(=O)(=O)O
inactive: [1] 118% | [2] 118% | [3] 104% | [4] 105% | [5] 98.9% | [6] 107% | [7] 101% | [8] 103%

Oc1cccc(CNC2CCCCC2)c1
inactive: [1] 113% | [2] 112% | [3] 105% | [4] 116% | [5] 91.3% | [6] 103% | [7] 102% | [8] 107%

CC1(c2ccccc2)CO1 (centres undefined)
inactive: [1] 109% | [2] 112% | [3] 113% | [4] 108% | [5] 103% | [6] 101% | [7] 111% | [8] 108%

CN(C)Cc1ccccn1
inactive: [1] 102% | [2] 101% | [3] 103% | [4] 103% | [5] 97% | [6] 99.8% | [7] 119% | [8] 111%

CC(=O)CSc1ncnc2nc[nH]c12
inactive: [1] 82% | [2] 102% | [3] 89.7% | [4] 96% | [5] 74.7% | [6] 88.7% | [7] 97.5% | [8] 123%

C=COC(=O)C(C)(C)C
inactive: [1] 93.8% | [2] 89% | [3] 101% | [4] 98.4% | [5] 96% | [6] 109% | [7] 94.1% | [8] 107%

O=C(NCc1ccccc1)/C(=C/c1ccccc1)NC(=O)c1ccccc1
inactive: [1] 110% | [2] 98.6% | [3] 113% | [4] 102% | [5] 96.6% | [6] 107% | [7] 102% | [8] 101%

O=C(O)CSCC(=O)Nc1cc(C(F)(F)F)ccc1Cl
inactive: [1] 102% | [2] 114% | [3] 111% | [4] 125% | [5] 102% | [6] 107% | [7] 118% | [8] 105%

COc1cc(OC)c(NC(=O)C(Sc2nc(C)cc(C)c2C#N)c2ccccc2)cc1Cl (centres undefined)
inactive: [1] 95.9% | [2] 81.7% | [3] 105% | [4] 107% | [5] 95.5% | [6] 86.7% | [7] 111% | [8] 96.4%

C#CC(O)c1ccccc1 (centres undefined)
inactive: [1] 99.9% | [2] 106% | [3] 108% | [4] 102% | [5] 99.1% | [6] 102% | [7] 125% | [8] 107%

COc1nc(Nc2cccc(C(F)(F)F)c2)nc(OC)n1
inactive: [1] 92.5% | [2] 91% | [3] 106% | [4] 110% | [5] 97.9% | [6] 97% | [7] 108% | [8] 97.8%

Cc1ccc(N)c(S(=O)(=O)O)c1
inactive: [1] 101% | [2] 104% | [3] 117% | [4] 101% | [5] 98.9% | [6] 98.1% | [7] 95.7% | [8] 101%
